Data: PubChem BioAssay (NCI)
Compounds without any hit were thinned out: in the full panel of roughly 83,000, 20% have a hit.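 Cell lines were cultured in 96-well plates, exposed to a single compound concentration, and assessed for percent growth 48 hours later.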 A number with no mark means an inactive call. Calls of active or inactive are those of the source. The calls were made as follows: active = growth percent below 10; inactive = the rest.

The molecules below were run on HL-60(TB) leukemia (assay: NCI-60 one-dose screen, 48 h (100 = growth as untreated, 0 = no growth, -100 = all killed)). Conditions: 10 µM unless noted.
`CCCCCc1c(C)[nH]c(/C=C2\N=C(c3ccc[nH]3)C=C2Oc2ccc(OC)cc2)c1C` was tested, and the growth was -39% [100 µM] (active).
In the case of `COc1cc([C@@H]2c3cc4c(cc3[C@H](OC3OC5COC(c6ccccc6)OC5C(O)C3O)[C@H]3COC(=O)[C@H]23)OCO4)cc(OC)c1OC` (stereo not given in full), the growth is reported as -33.6% (active).
`O=C(Nc1ccccc1Cl)c1c[nH]c(=O)c(-c2ccc(N3CCCOC4(CC4)C3)cc2)c1` gave a growth of 28.3%.
In the case of `N#Cc1ccc(NC(=O)Nc2nc3ccc(OC(F)(F)F)cc3s2)cc1`, the growth is reported as -47% (active).
`Oc1c(CN2CCCC2)cc(COCc2ccc(Br)cc2)c2cccnc12` was tested, and the growth was -9.34% (active).
`O=C1/C(=C/c2ccccc2)CN(CCC(=O)N2C/C(=C\c3ccccc3)C(=O)/C(=C/c3ccccc3)C2)C/C1=C\c1ccccc1` was tested, and the growth was 48%.
`COc1ncnc2c1ncn2C/C(Br)=C(\Br)CCl` gave a growth of 47.1%.
With `Nc1ccc(Nc2nccc(-c3ccc4ccccc4c3)n2)cc1` the growth was 21.2%.
In the case of `CCCc1c(OC(=O)c2ccccc2)nc2[nH]c(=O)sc2c1C`, the growth is reported as 98%.
`O=c1[nH][n+](-c2ccc(Br)cc2)no1` showed a growth of 20.2%.
Work on `CCCCCCCNC(=O)CCCNc1ncnc2c1ncn2-c1cccc(C(C)O)c1` (stereo not given) yielded a growth of 24%.
With `Cc1cc2nc(NC(=O)CN3CCN(CCN4C(=O)c5cccc6cccc(c56)C4=O)CC3)sc2cc1C` the growth was 52.3%.
For `COC(=O)CCC1=C(CC(=O)OC)C(C)=N/C1=C\c1[nH]c(-c2ccc[nH]2)cc1OC`, the growth was 44.2%.
With `CCN1CCN(C(=O)[C@]23CCC(C)(C)C[C@@H]2C2=CC[C@@H]4[C@@]5(C)C/C(=C/c6ccncc6)C(=O)C(C)(C)[C@@H]5CC[C@@]4(C)[C@]2(C)CC3)CC1` the growth was -33.8% (active).
Work on `COc1ccc2nc3cc(Cl)ccc3c(Nc3ccc(N(C)C)cc3)c2c1` yielded a growth of 90%.
For `C/C=C/C(N)=O`, the growth was 107%.
For `Nc1c(C(=O)Nc2c(Cl)cccc2Cl)sc2nc3c(cc12)CCCC3`, the growth was 35%.
With `CCN(CC)CCN(CCN(CC)CC)c1ccccc1` the growth was 87.9%.
In the case of `CCOP(=O)(OCC)C1CP(=O)(c2ccccc2)CC(C)=C1Cl` (stereo not given), the growth is reported as 92.1%.
In the case of `O=C(N/N=C/c1cccc([N+](=O)[O-])c1)c1ccc(Br)o1`, the growth is reported as 103%.
In the case of `C=C(C)[C@@H]1CC[C@]2(C(N)=O)CC[C@]3(C)[C@H](CC[C@@H]4[C@@]5(C)CC[C@H](OCCC#N)C(C)(C)[C@@H]5CC[C@]43C)[C@@H]12`, the growth is reported as 99.9%.
Molecule `COC(=O)[C@@H]1CC[C@]2(C)[C@H](CC[C@@H]3O[C@@]32C)[C@@]1(C)CC(=O)c1ccoc1` has a growth of 89.8%.
`COc1ccc(/C=N/NC(N)=S)cc1` showed a growth of 88.9%.
`c1ccc(Cn2cc3c(c2)-c2nc(Nc4ccccc4)ncc2CC3)cc1` showed a growth of 79.4% [100 µM].
`COc1cc(C)ccc1Oc1nc(Nc2ccc(N3CCOCC3)cc2)ncc1NC(=O)Nc1cc(C(F)(F)F)cc(C(F)(F)F)c1` gave a growth of 42.4%.
For `O=C1c2ccccc2CCC1(Br)Br`, the growth was -31.3% (active).
For `O=C(O)COc1ccccc1F`, the growth was 104%.
For `Cc1cc2[nH]c(=O)c3c4ncccc4cn3c2cc1C`, the growth was 37.2%.
In the case of `CC(C)=CCc1cc2c(cc1O)C1=C(C(=O)C3=C(C1=O)S(=O)(=O)CCN3)C(C=C(C)C)O2` (stereo not given), the growth is reported as -36% (active).
For `COc1ccc(NC(=O)Nc2ccc(OCCCCCC(=O)NO)cc2)cc1`, the growth was 97.6%.
For `NCCSC(C[N+](=O)[O-])c1ccccc1Cl` (stereo not given), the growth was 31.8%.
`COc1c(CCC[P+](c2ccccc2)(c2ccccc2)c2ccccc2)cc2c(c1OC)OCO2` gave a growth of 10.2%.
`CSc1nc2ncncc2[nH]1` gave a growth of 91.2%.
In the case of `CCCCNC(=O)c1cc([N+](=O)[O-])cc(C2CCCCC2)c1O`, the growth is reported as 19.8%.
For `CC1(C)C(N)=Nc2cc(OCCCN3Cc4ccc(OCCc5cn(CC(=O)N6CCC(CCN7CCCC7)CC6)nn5)cc4C3)c(OCC3CC3)cc21`, the growth was 97.3%.
In the case of `Cc1cc(O)ccc1Sc1ccccc1[N+](=O)[O-]`, the growth is reported as 115%.
`COC(=O)CNC(=O)c1ccc(NC(=O)c2[nH]c(C)c(Cl)c2Cl)c(O[C@H]2CCNC2)c1` was tested, and the growth was 95.7%.
For `CC(C)=NNc1ncnc2c1ncn2C1OC(CO)C(O)C1O` (stereo not given), the growth was 6.58% (active).
Work on `O=C(/C=C/c1cccs1)Nc1ncc(Cc2ccc(Cl)c(Cl)c2)s1` yielded a growth of 14%.
With `Cn1c(=O)c2c(nc(Nc3cc(=O)[nH]c(=O)[nH]3)n2Cc2ccccc2)n(C)c1=O` the growth was 90.6%.
